SMILES strings stand for the structures. The whole screen tested about 410,000 compounds, of which about 5,000 (1.2%) were called active. Not shown: some 13% with an inconclusive outcome. The full list was thinned out, with actives kept by preference. Unmarked numbers belong to inactive results. Calls follow the shape of the dose curve; as a rule, active = well fitted inhibition curve with a large enough effect; inconclusive = small, poorly fitted or top-dose-only effect; inactive = no such curve, though single readings can be large or run the other way.
% is scaled to controls: 0 for no effect and ±100 for the full control effect; potency is read from the fitted curve at half-maximal effect.

The assay is described as follows: qHTS for Inhibitors of TGF-b. Also: nearly all actives have a fitted effect of over 65% in size. The following applies: HepG2 CAGA-GFP TGF-b/SMAD3 reporter, GFP fluorescence, 18 h, TGF-beta stimulated, 500 pg/mL final; series mostly up to 46.1 µM; activity, negative = inhibition: at the top concentration. The gist of the method:
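HEPG2 CAGA-GFP cells (1000/well, DMEM with 1% FBS) were pre-incubated 2 h at 37 degrees C, given compound by pin tool, then stimulated with TGF-beta at 500 pg/mL final for 18 h before per-cell GFP fluorescence imaging.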
For orientation: Quantitative high-throughput screening tests each substance at several concentrations.
As for `O=C1c2ccccc2C(=O)N1CCOc1ccc(F)cc1`, the “activity, negative = inhibition” value is -1.94%.

For `CC1CC(C)CN(C(=O)C2CC(=O)N(c3ccc(F)cc3)C2)C1` (centres undefined), the “activity, negative = inhibition” value is 7.86%.

`COc1ccccc1NC(=O)c1cc(S(=O)(=O)NCCc2ccccc2)ccc1F`: the “activity, negative = inhibition” value is 0%.

Regarding `Cc1ccc(-c2nc(CSCC(=O)NC3CCN(Cc4ccccc4)CC3)c(C)o2)cc1`, the Potency is 11.2 µM (active).

`COc1ccccc1N1CCN(C2C(=O)c3ccccc3N2C(C)=O)CC1` (centres undefined): the “activity, negative = inhibition” value is 0%.

As to `COCCNc1nc(NCc2ccc(NC(C)=O)cc2)c2sccc2n1`, the “activity, negative = inhibition” value is -2.45%.

For `Cc1ccccc1CNC(=O)c1ccc(NC(=O)N2CCCCc3ccccc32)cc1`, the “activity, negative = inhibition” value was 0.637%.

As for `CCc1ccc(OCCCn2c(CCCNC(=O)C3CCCCC3)nc3ccccc32)cc1`, the “activity, negative = inhibition” value is 1.56%.

`O=S(=O)(c1ccccc1)N1CCc2ccccc21`: the “activity, negative = inhibition” value is -0.156%.

With `Cc1cc2c(C)nc(N/N=C/c3ccccc3)nc2o1`, the “activity, negative = inhibition” value is 1.98%.

Take `CC1CC(C)CN(c2oc(-c3ccc(OCc4ccc(Cl)cc4)cc3)nc2C#N)C1` (centres undefined): the “activity, negative = inhibition” value is -2.03%.

Take `CC1(C(=O)Nc2cccc3c2CCCC3)CCN1C(=O)C1(c2ccccc2)CC1` (centres undefined): the “activity, negative = inhibition” value was -2.26%.

For `COc1cc(CC(=O)Nc2nc(-c3ccc(F)c(F)c3)cs2)cc(OC)c1OC`, the Potency is 11.2 µM (active).

As for `O=C(Nc1cc(C(F)(F)F)ccc1Cl)c1cc2nc(-c3ccc4c(c3)OCO4)cc(C(F)(F)F)n2n1`, the “activity, negative = inhibition” value is 0.776%.

With `COc1cc(OC)c(NC(=O)N2CC3CCCN3c3ccccc32)cc1Cl` (centres undefined), the “activity, negative = inhibition” value was -0.149%.

`Nc1nc(N)c(N=O)c(N)n1`: the “activity, negative = inhibition” value was -18.6%.

As for `Cc1ccc(-n2c(SCC(=O)N/N=C/C=C/c3ccccc3[N+](=O)[O-])nc3ccccc3c2=O)cc1`, the “activity, negative = inhibition” value is -13.8%.

For `O=C(C1COc2ccccc2O1)N(Cc1cccnc1)c1nc2c(F)cc(F)cc2s1` (centres undefined), the “activity, negative = inhibition” value was -13.3%.

Take `CCOC(=O)c1c(NC(=O)/C(C#N)=C/c2ccccc2)sc2c1CCC2`: the “activity, negative = inhibition” value is -10.7%.

On to `Cc1cccc(NC(=S)NCCN(C2CCCCC2)C2CCCC2)c1`, for which the Potency is 17.8 µM (active).

With `Cc1ccccc1CNC(=O)CSc1nnc(C)c2c(C)n(-c3ccccc3)nc12`, the “activity, negative = inhibition” value is 1.99%.

With `CCS(=O)(=O)Nc1cccc(-c2cc(-c3ccccc3)c3cc(C)ccc3n2)c1`, the “activity, negative = inhibition” value is 0%.

In the case of `N=C1C(c2nc3ccccc3[nH]2)=C(O)CN1NC(=O)c1c[nH]c2ccccc12`, the “activity, negative = inhibition” value is 8.9%.

Turning to `Cn1c(=O)c2c(SCC(=O)NCC3CCCO3)nc(-c3ccccc3F)nc2n(C)c1=O` (centres undefined), the “activity, negative = inhibition” value was -1.79%.

Consider `Cc1cc(-c2ccc(C)c(S(=O)(=O)N3c4ccccc4CC3C)c2)on1` (centres undefined), for which the “activity, negative = inhibition” value was 0%.

Turning to `CCCn1c2ccccc2c2cnn(CC(=O)NCCCOC(C)C)c(=O)c21`, the “activity, negative = inhibition” value was -16.6%.

On to `COc1ccc(CCNC(=O)C(=O)NCC(c2ccco2)S(=O)(=O)c2cccs2)cc1OC` (centres undefined), for which the “activity, negative = inhibition” value is 1.36%.

`CN(Cc1ccccc1)C(=O)CSc1nc2ccccc2[nH]1`: the “activity, negative = inhibition” value is -5.19%.

With `O=S(=O)(Nc1cccc2cccnc12)c1cccc2cccnc12`, the Potency was 1.78 µM (active).

For `Cc1c(C)n(Cc2ccc(Cl)cc2)c2ccc(C(=O)N3CCN(c4ccccc4F)CC3)cc12`, the “activity, negative = inhibition” value was 0%.

On to `O=C(CC1Oc2ccc(Cl)cc2NC1=O)NCc1ccccc1` (centres undefined), for which the “activity, negative = inhibition” value is -15.2%.

For `Cc1c(CNC2CCCCC2)c(C(=O)O)c(C)n1Cc1cccc(Cl)c1`, the “activity, negative = inhibition” value is -0.0955%.

Turning to `CCOC(=O)CCC(NC(=O)c1ccc(CNc2nc3cc(C(F)(F)F)ccc3nc2C(=O)OCC)cc1)C(=O)OCC` (centres undefined), the “activity, negative = inhibition” value was 0%.

On to `O=Cc1cn(CCOc2ccc(F)cc2)c2ccccc12`, for which the Potency was 3.98 µM (active).

As to `Cc1cccc2sc(N(CCCN(C)C)C(=O)CCS(=O)(=O)c3ccccc3)nc12`, the Potency was 3.16 µM (active).

For `COc1cncc(-c2cnc3sc(NCCc4ccccn4)nn23)c1`, the Potency was 7.94 µM (active).

With `Cc1cccc(C)c1-n1ncc(C(=O)NCCCN2CCCCC2)c1C1CCN(C(=O)OC(C)(C)C)CC1`, the “activity, negative = inhibition” value is -1.79%.

For `Cc1ccc2c(c1)N(C(=O)Nc1ccc(Br)cc1F)CCO2`, the “activity, negative = inhibition” value is 1.64%.

In the case of `CC1(C)CC(N2CCN(C(c3ccccc3)c3ccccc3)CC2)=CC(=[N+]2CCCCC2)C1`, the Potency is 6.31 µM (active).

For `CCN1CCc2nc3sc(C(=O)Nc4ccccc4OC(F)(F)F)c(N)c3cc2C1`, the “activity, negative = inhibition” value is 44.2%.

Turning to `Cc1cc(NC(=O)CC(C)C)cc(-c2nc3ncccc3o2)c1O`, the “activity, negative = inhibition” value was 15.4%.

With `COc1ccc(C(=O)Nc2onc3c2CCCC3)cc1`, the “activity, negative = inhibition” value was 6.55%.

On to `Cc1cc(C)cc(NC(=S)NCCc2c[nH]c3ccccc23)c1`, for which the “activity, negative = inhibition” value is -25.4%.

Regarding `CCc1ccccc1NC(=O)c1cnn(-c2ccc(F)cc2)c1C1CCNCC1`, the “activity, negative = inhibition” value is 3.86%.

On to `COc1cccc(CNC(=O)c2cc(=O)[nH]c3ccc(S(=O)(=O)N4CCCCC4)cc23)c1`, for which the “activity, negative = inhibition” value is 2.25%.

In the case of `O=C1C[C@@H](c2ccc3ccccc3c2)N1S(=O)(=O)c1ccccc1[N+](=O)[O-]`, the “activity, negative = inhibition” value is -8.79%.

On to `O=C(C1CCCN(S(=O)(=O)c2cccc3nonc23)C1)N1CCN(c2ccccc2F)CC1` (centres undefined), for which the “activity, negative = inhibition” value was -8.65%.

Regarding `Cc1ccc(S(=O)(=O)N(CC(=O)Nc2ccc(Cl)cc2Cl)c2ccccc2C)cc1`, the “activity, negative = inhibition” value is -23.3%.

For the compound `COc1cccc(CNC(=O)CCC(=O)N2CC3CCCN3c3ccccc32)c1` (centres undefined), the “activity, negative = inhibition” value is 1.62%.
